High-throughput results (PubChem BioAssay)
A selection: hits, their analogues and other compounds. The true share with any hit is near 12%.
HP1b binding inh = blocks HP1-beta chromodomain binding to methylated histone tails. AlphaScreen HP1-beta / biotin-H3K9me3 peptide binding. P83916. Potency, µM (series often up to 114 µM), for inactives: at the highest dose activity change, negative = inhibition, hits mostly inhibitors. hit rate 0.56% among 390,000; further: potency means the concentration at half of the fitted maximal effect; nearly all actives have a fitted effect of over 70% in size
Target sequence (P83916 whole entry, looked up): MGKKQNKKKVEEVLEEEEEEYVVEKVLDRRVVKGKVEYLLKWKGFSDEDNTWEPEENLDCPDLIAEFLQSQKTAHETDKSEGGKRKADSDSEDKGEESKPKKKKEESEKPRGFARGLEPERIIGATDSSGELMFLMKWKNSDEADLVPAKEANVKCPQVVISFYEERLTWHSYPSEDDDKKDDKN
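HP1-beta protein (50 nM final) preincubated 30 min at room temperature with biotinylated H3(1-18)K9me3 peptide (50 nM) in PBS pH 7.4, 0.01% Tween-20, then compound added for 30 min. AlphaScreen streptavidin donor/nickel chelate acceptor beads (10 ug/mL final), 30 min dark, luminescence read.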
BAZ2B inh = BAZ2B (human) inhibition; Q9UIF8; AlphaScreen BAZ2B-H3K14Ac peptide displacement; Potency, µM (titrated, usually from 114 µM), for the others: at the highest dose activity change, negative = inhibition, usual class: inhibitors; hit rate 4.4% among 360,000; AID 504333; further: potency means the concentration at half of the fitted maximal effect; on the % scale 0 is the no-effect control and ±100 the full control effect; nearly all actives have a fitted effect of over 60% in size
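Compounds, titrated to a top concentration of 110 uM, were incubated 30 min at room temperature with preformed BAZ2B/acetyl-K14 H3 peptide complex (50 nM each). Proximity signal was measured by AlphaScreen after 20 min with beads.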
JMJD2A Tudor = blocks the human JMJD2A Tudor domain | hit rate 4.4% among 390,000 | AlphaScreen JMJD2A-Tudor / H3K4me3 peptide binding | O75164 | AID 504339 | Potency, µM (series often up to 114 µM), without a hit: at the top dose activity change, negative = inhibition, usual class: inhibitors; further: potency means the concentration at half of the fitted maximal effect; on the % scale 0 is the no-effect control and ±100 the full control effect; nearly all actives have a fitted effect of over 50% in size
G9a block = G9a (human) methyltransferase inhibition | AID 504332 | Potency, µM (top dose mostly 102 µM), without a hit: at the highest dose activity, negative = inhibition, hits mostly inhibitors | hit rate 8.8% among 350,000 | G9a H3K9 monomethylation, AlphaScreen, 2 h; further: potency means the concentration at half of the fitted maximal effect; on the % scale 0 is the no-effect control and ±100 the full control effect; nearly all actives have a fitted effect of over 75% in size
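AlphaScreen detection with an anti-monomethyl H3K9 antibody quantified product after a 2 h room-temperature reaction containing 500 nM biotinylated H3K9 peptide, 20 µM SAM and 20 nM enzyme, which had been preincubated 15 min with compound.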
PI5P4K alpha inh = inhibitors of human PI5P4K alpha. PI5P4Kalpha enzyme, ADP-Glo luminescence, 60 min; hits give low values. max response, %. hit rate 1.2% among 330,000. AID 652105; active means max response of -50% or lower; inconclusive means between -30% and -50%; inactive means -30% or higher; further: value at the top dose of about 77 µM; on the % scale 0 is the no-effect control and ±100 the full control effect
Target sequence (P48426 whole entry, looked up): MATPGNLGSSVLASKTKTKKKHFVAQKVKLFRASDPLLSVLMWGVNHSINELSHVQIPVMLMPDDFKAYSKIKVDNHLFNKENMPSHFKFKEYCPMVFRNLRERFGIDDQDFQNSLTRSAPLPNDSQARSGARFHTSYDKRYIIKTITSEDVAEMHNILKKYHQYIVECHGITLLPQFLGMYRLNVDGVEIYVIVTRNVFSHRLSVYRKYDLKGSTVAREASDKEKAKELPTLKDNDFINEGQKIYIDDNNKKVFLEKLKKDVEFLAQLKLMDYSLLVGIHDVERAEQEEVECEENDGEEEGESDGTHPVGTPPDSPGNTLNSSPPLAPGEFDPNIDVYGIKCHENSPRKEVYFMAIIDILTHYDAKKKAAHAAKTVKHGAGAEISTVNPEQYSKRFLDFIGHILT
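Quantitative HTS of the MLSMR library against PI5P4Kalpha with substrate. ATP added last at 5 microM final; room temperature, 60 minutes. Remaining ATP depleted, ADP converted and read as luminescence.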
PLK1 PBD block = inhibitors of human PLK1 polo-box domain binding; P53350; Plk1 PBD binding of FITC phosphopeptide, fluorescence polarization; Potency, µM, without a hit: max response, negative = inhibition, hits mostly inhibitors; hit rate 2.8% among 360,000; further: potency means the concentration at half of the fitted maximal effect; series mostly up to about 57 µM; on the % scale 0 is the no-effect control and ±100 the full control effect; nearly all actives have a fitted effect of over 65% in size
An asterisk follows results filed as active; [ ] = another dose, or the depositor's remark. Unless noted, the call rests on the fitted dose curve; in most records, active means well fitted curve in the direction sought with a large enough effect; inconclusive means small, poorly fitted or top-dose-only effect, or another doubt; inactive means no such curve, though single readings can be large; an effect the other way counts as inactive or inconclusive.

Results for CC1=NN(c2ccccc2)C(=O)C1C=Nc1ccc(N(C)C)cc1 (configuration not stated) ?
HP1b binding inh: inconclusive; BAZ2B inh: 35.5µM*; JMJD2A Tudor: 44.7µM*; PI5P4K alpha inh: -5.6; PLK1 PBD block: 9.5%

What do the screens show for `Cc1ccc(NC(=O)COC(=O)C2CC3C=CC2C3)cc1S(=O)(=O)N1CCCCC1` (configuration not stated)?
HP1b binding inh: 8.9%; BAZ2B inh: 7.5%; JMJD2A Tudor: 56.2µM*; G9a block: 14.4%[59 µM]; PI5P4K alpha inh: -10.5; PLK1 PBD block: 21.2µM*

What do the screens show for `CCOC(=O)c1sc(N)nc1C(F)(F)F`?
HP1b binding inh: inconclusive; JMJD2A Tudor: -19.3%; PI5P4K alpha inh: -3.9; PLK1 PBD block: 26.7µM*

How did O=C(Nc1c(Cl)cccc1Cl)Oc1cccc2cccnc12 do in these assays?
PI5P4K alpha inh: 1.4; PLK1 PBD block: -6.8%

Results for CCOc1cccc(=O)c2c(C)n(-c3ccc(C(=O)O)cc3)c(C)c12 ?
HP1b binding inh: inconclusive; BAZ2B inh: 50.1µM*; JMJD2A Tudor: inconclusive; PI5P4K alpha inh: -17.3; PLK1 PBD block: -21.0%

Results for C=CCOc1c(Br)cc(CNn2c(C)n[nH]c2=S)cc1OCC ?
HP1b binding inh: 23.2%; BAZ2B inh: -32.5%; JMJD2A Tudor: inconclusive; G9a block: 15.8µM*; PI5P4K alpha inh: 4.1; PLK1 PBD block: -11.9%

Results for COc1cc(O)c(C(CCN2CCCC(C)C2)c2ccc(N(C)C)cc2)c(OC)c1 (configuration not stated) ?
HP1b binding inh: inconclusive; BAZ2B inh: 39.8µM*; JMJD2A Tudor: 25.1µM*; G9a block: inconclusive; PI5P4K alpha inh: 0.0; PLK1 PBD block: -5.4%

How did Cc1ccc(S(=O)(=O)N2CCN(C(=O)c3ccc4ccccc4n3)CC2)c(C)c1 do in these assays?
HP1b binding inh: 8.2%; BAZ2B inh: 50.1µM*; JMJD2A Tudor: 35.5µM*; G9a block: 1.7%[2.33 µM]; PI5P4K alpha inh: -10.1; PLK1 PBD block: -4.4%

What do the screens show for `O=C(CCCNC(=O)c1ccc(Cl)cc1)Nc1ncccc1O`?
HP1b binding inh: 21.5%; BAZ2B inh: inconclusive; JMJD2A Tudor: -17.6%; G9a block: 15.5%; PI5P4K alpha inh: -2.4; PLK1 PBD block: -12.5%

Results for O=C1NN(c2cccc(Br)c2)C(=O)/C1=C\c1ccccc1 ?
HP1b binding inh: 0.4%; BAZ2B inh: -34.9%; JMJD2A Tudor: -32.6%; G9a block: 20µM*; PI5P4K alpha inh: -21.1; PLK1 PBD block: 1.5µM*

Results for COCOCCn1cc(CN2CCS(=O)(=O)N(Cc3ccc(-c4ccc(OC)cc4)cc3)C(C)C2=O)nn1 (configuration not stated) ?
PI5P4K alpha inh: -17.3; PLK1 PBD block: -13.0%

How did CCC(C)N1CCN(C(=O)c2cc(OC)cc(OC)c2)CC1 (configuration not stated) do in these assays?
HP1b binding inh: inconclusive; BAZ2B inh: 79.4µM*; JMJD2A Tudor: 20µM*; PI5P4K alpha inh: -8.1; PLK1 PBD block: 2.7%

What do the screens show for `Cc1nc(-c2cccc(S(=O)(=O)N3CCCCC3)c2)cs1`?
HP1b binding inh: 60.5%; BAZ2B inh: 0.3%; JMJD2A Tudor: -3.0%; G9a block: -11.5%; PI5P4K alpha inh: -0.9; PLK1 PBD block: inconclusive

How did CCN1C(=O)[C@H]2[C@@H](c3ccc(-c4ccc(OC)cc4)cc3)N[C@@](C)(C(=O)OC)[C@H]2C1=O do in these assays?
HP1b binding inh: 52.3%; BAZ2B inh: -2.6%; JMJD2A Tudor: -8.5%; G9a block: -4.5%[2.33 µM]; PI5P4K alpha inh: 1.6; PLK1 PBD block: 2.3%

How did NCCCC[C@@H]1NC(=O)c2cc([N+](=O)[O-])cc(F)c2NCCCC[C@@H](C(N)=O)NC(=O)[C@H](CCC(N)=O)NC1=O do in these assays?
HP1b binding inh: 27.9%; BAZ2B inh: -2.8%; JMJD2A Tudor: -17.9%; G9a block: inconclusive; PI5P4K alpha inh: -0.9; PLK1 PBD block: -7.9%

What do the screens show for `COc1cc(C(O)c2nc(-c3cccc(NC(C)=O)c3)cs2)ccc1F` (configuration not stated)?
PI5P4K alpha inh: 2.6; PLK1 PBD block: -2.7%

How did COc1ccc(N2CCN(C(c3ccc4ncccc4c3)c3nnnn3C(C)(C)C)CC2)cc1 (configuration not stated) do in these assays?
HP1b binding inh: -12.2%; BAZ2B inh: 35.5µM*; JMJD2A Tudor: inconclusive; G9a block: inconclusive; PI5P4K alpha inh: 0.5; PLK1 PBD block: -4.4%

Results for Cc1ccccc1-c1nnc(SCC(=O)NC2CCCC2)n1C ?
HP1b binding inh: 9.9%; BAZ2B inh: 5.9%; JMJD2A Tudor: -17.9%; G9a block: 22.1%[2.33 µM]; PI5P4K alpha inh: -2.4; PLK1 PBD block: -10.1%

What do the screens show for `CCCC(=O)NC(c1ccco1)c1c(O)ccc2ccccc12` (configuration not stated)?
HP1b binding inh: -5.2%; BAZ2B inh: -27.3%; JMJD2A Tudor: -34.5%; G9a block: 12.6µM*; PLK1 PBD block: -18.5%

What do the screens show for `Cc1cc(C)cc(N(CC(=O)NCC2CCCO2)C(=O)CCC(=O)Nc2nccs2)c1` (configuration not stated)?
HP1b binding inh: 24.9%; BAZ2B inh: -11.6%; JMJD2A Tudor: -20.7%; G9a block: -1.6%; PI5P4K alpha inh: 4.2; PLK1 PBD block: -2.8%

How did COC(=O)c1ccc(OC(=O)c2ccncc2)cc1O do in these assays?
HP1b binding inh: 55.2%; BAZ2B inh: -3.6%; JMJD2A Tudor: -14.8%; G9a block: inconclusive; PI5P4K alpha inh: 4.9; PLK1 PBD block: -18.7%

Results for S=C(NCc1ccco1)N1CCN(c2ccc(Cl)cc2)CC1 ?
HP1b binding inh: 27.7%; BAZ2B inh: -29.0%; JMJD2A Tudor: -18.9%; G9a block: inconclusive; PI5P4K alpha inh: -1.0; PLK1 PBD block: -19.0%

What do the screens show for `CCCCOc1ccc(C(=O)Nc2ccc(C)cc2[N+](=O)[O-])cc1`?
HP1b binding inh: -23.7%; BAZ2B inh: inconclusive; JMJD2A Tudor: inconclusive; G9a block: -4.6%[2.33 µM]; PI5P4K alpha inh: 2.4; PLK1 PBD block: -3.7%

How did O=C(NN=Cc1ccc(F)cc1)c1ccccc1NS(=O)(=O)c1cccs1 do in these assays?
HP1b binding inh: 25.4%; JMJD2A Tudor: -18.1%; PI5P4K alpha inh: -8.5; PLK1 PBD block: -8.9%

Results for Cc1cc(/C=C2\NC(=S)N(C)C2=O)ccc1N1CCCC1 ?
HP1b binding inh: 21.8%; BAZ2B inh: 39.8µM*; JMJD2A Tudor: 89.1µM*; G9a block: 3.2%; PI5P4K alpha inh: -1.1; PLK1 PBD block: 58.2%
